This excerpt belongs to a sample that is enriched for hits.
ALOX15B inhib = qHTS Assay for Inhibitors of 15-hLO-2 (15-human lipoxygenase 2) | purified 15hLO-2, xylenol orange hydroperoxide absorbance | Potency, µM (top dose mostly 57.1 µM), usual class: inhibitors | hit rate 0.56% among 110,000; further: nearly all actives have a fitted effect of over 60% in size
Target sequence (O15296 whole entry, looked up): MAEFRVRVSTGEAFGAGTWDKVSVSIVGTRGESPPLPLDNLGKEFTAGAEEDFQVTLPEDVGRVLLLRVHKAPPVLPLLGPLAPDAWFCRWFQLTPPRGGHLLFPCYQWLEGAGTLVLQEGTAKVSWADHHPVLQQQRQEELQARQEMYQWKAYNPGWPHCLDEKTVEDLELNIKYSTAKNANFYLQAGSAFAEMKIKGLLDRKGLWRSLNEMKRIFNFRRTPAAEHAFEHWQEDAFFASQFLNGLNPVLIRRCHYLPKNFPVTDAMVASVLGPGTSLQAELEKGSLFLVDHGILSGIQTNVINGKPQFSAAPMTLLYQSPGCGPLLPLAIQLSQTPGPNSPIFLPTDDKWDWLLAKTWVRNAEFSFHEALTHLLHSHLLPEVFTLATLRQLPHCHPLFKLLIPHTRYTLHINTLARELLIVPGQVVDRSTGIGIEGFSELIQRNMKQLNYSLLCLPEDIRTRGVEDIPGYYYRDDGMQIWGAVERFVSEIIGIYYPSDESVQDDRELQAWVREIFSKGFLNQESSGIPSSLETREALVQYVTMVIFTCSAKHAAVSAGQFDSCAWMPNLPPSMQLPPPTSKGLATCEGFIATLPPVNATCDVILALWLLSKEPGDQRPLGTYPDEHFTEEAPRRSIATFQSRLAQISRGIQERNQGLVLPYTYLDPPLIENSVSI
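Read-out: hydroperoxide product oxidises ferrous iron, measured as xylenol orange complex via the 573-to-405 nm absorbance ratio after 30 min. Reaction: 50 nM enzyme, 15 min compound preincubation, 45 uM arachidonic acid, 90 min RT, Hepes pH 7.5 with Triton X-100.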
12-hLO inh = qHTS Assay for Inhibitors of 12-hLO (12-human lipoxygenase); Potency, µM (top dose mostly 57.1 µM), most hits filed as inhibitors; hit rate 0.12% among 150,000; AID 1452, 2008; purified 12-hLO, xylenol orange hydroperoxide absorbance; Polyunsaturated fatty acid lipoxygenase ALOX12 (Homo sapiens), P18054; further: nearly all actives have a fitted effect of over 55% in size
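Hydroperoxide formation by human 12-lipoxygenase from 40 uM arachidonic acid was followed colorimetrically via ferric-xylenol orange complex, using the 573/405 nm absorbance ratio. Enzyme concentration was 150 nM, with 30 min reaction at room temperature.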
Each line names hits and unclear results; the compound was inactive in the other large screens. The call rests on the fitted dose curve; in most records, active means well fitted curve in the direction sought with a large enough effect; inconclusive means small, poorly fitted or top-dose-only effect, or another doubt; inactive means no such curve, though single readings can be large; an effect the other way counts as inactive or inconclusive.

CC1=C(C(=O)OCc2ccccc2)C(c2ccc(Cl)cc2)NC(=O)N1CCCCCC(=O)O (stereo not given)	none
CN(C)c1ccc(N/C=C/C(=O)c2ccco2)cc1	ALOX15B inhib 25.1µM
CCC(C)CCCCC(=O)N[C@@H](CCN)C(=O)N[C@H](C(=O)N[C@@H](CCN)C(=O)N[C@H]1CCNC(=O)C([C@@H](C)O)NC(=O)[C@@H](CCN)NC(=O)[C@H](CCN)NC(=O)[C@H](CC(C)C)NC(=O)[C@@H](CC(C)C)NC(=O)[C@H](CCN)NC1=O)[C@@H](C)O (stereo not given in full)	none
N=c1c(C(=O)NC2CCCC2)cc2c(=O)n3ccccc3nc2n1C1CCCC1	12-hLO inh 31.6µM
N#CC1=C2SCN(c3ccccc3)CN2C(=O)CC1c1c(Cl)cccc1Cl (stereo not given)	ALOX15B inhib 7.94µM, 12-hLO inh 28.2µM
O=C(O)CCCCCN1C(=O)/C(=C\c2ccncc2)SC1=S	none (no result: ALOX15B inhib)
Cc1ccc(S(=O)(=O)N(CC(=O)O)c2ccc(Cl)cc2)cc1	none (no result: ALOX15B inhib)
Cc1cc(Cl)ccc1N=c1ssnc1Cl	ALOX15B inhib inconclusive
O=C1c2c(O)ccc([N+](=O)[O-])c2C(=O)c2c([N+](=O)[O-])ccc(O)c21	none
CCCCOc1ccc(CSCCNC(=S)Nc2ccccc2)cc1	none (no result: ALOX15B inhib)
N#C/C(=C\c1ccc(O)c(O)c1)C(=O)NCCc1ccccc1	12-hLO inh inconclusive
C[N+](C)(C)[C@@H](C1=CCCC1=O)c1ccccc1	none
Cc1ccc(S(=O)(=O)Oc2ccc(N=Nc3ccc(-c4ccc(N=Nc5c(O)ccc6cc(S(=O)(=O)O)cc(S(=O)(=O)O)c56)c(C)c4)cc3C)cc2)cc1	ALOX15B inhib 3.16µM, 12-hLO inh inconclusive
CN(CCO)c1nc(N)c2c(N)nc3c(c2c1C#N)CC(=O)N3C1CCCC1	none (no result: ALOX15B inhib)
N=C1[C@@H](O)[C@]2(I)c3ccccc3N3C(=N)[C@H](O)[C@@H]4c5ccccc5N1[C@@H]4[C@@H]32	ALOX15B inhib inconclusive
C=C(C)CN1C(=O)c2ccccc2C1=O	none
CC(C)C1=Nc2cccc3cccc(c23)N1	ALOX15B inhib 10µM
N#CC1=C2SCC(O)(c3ccccc3)N2C(=O)CC1c1cccs1 (stereo not given)	none
CCCC(=O)NC(=S)Nc1ccc(NC(=O)c2cccs2)cc1	none
COc1ccc(OC)c2c(=S)c3ccccc3[nH]c12	12-hLO inh 25.1µM
COCCOC(=O)C1=C(C)N(c2ccccc2)C(=O)NC1c1cccc([N+](=O)[O-])c1 (stereo not given)	none (no result: ALOX15B inhib)
Cc1cccc(NS(=O)(=O)c2cc(C(=O)O)ccc2Cl)c1	none (no result: ALOX15B inhib)
CCOC(=O)C1=C(Cc2ccc(C)cc2)C(=O)c2ccccc2C1=O	ALOX15B inhib 10µM, 12-hLO inh inconclusive
Cc1cc2nc([C@H](C)C(=O)c3ccc(Cl)cc3)c(=O)[nH]c2cc1C	none
Fc1cccc(Cl)c1/C=N\N=C1c2ccccc2-c2ccccc21	none
O=C(NC1CCCCC1)c1ccc(Cc2nc3ccccc3[nH]2)cc1	none (no result: ALOX15B inhib)
O=C(O)[C@H]([C@H]1NCCS1)N1C(=O)c2ccccc2C1=O	none
N#Cc1c(-c2cccnc2)c2c([nH]c1=S)CCCC2	ALOX15B inhib 20µM
COC(=O)N1C2CC(=O)O[C@@H]3c4cc5c(cc4[C@]1(C)[C@@]3(Br)c1ccccc12)OCO5	none (no result: ALOX15B inhib)
CCOC(=O)c1ccc(COC(=O)c2ccc3c(c2)-c2ccccc2C3=O)cc1	none
O=C1c2ccccc2-c2ccc(N(Cc3ccc(Br)cc3)Cc3ccc(Br)cc3)cc21	none
COc1ccc(S(=O)(=O)N(C)CC(=O)O)cc1C	none (no result: ALOX15B inhib)
Cc1ccccc1NC(=O)CN1C(=O)S/C(=C\c2cccn2-c2cccc(C(=O)O)c2)C1=O	ALOX15B inhib 25µM
COc1ccc(-c2cc([C@H](O)[C@@H]3CCCCN3)c3ccccc3n2)cc1	none
Nc1ncnc2c1nc(Br)n2[C@@H]1O[C@H]2COP(=O)(O)O[C@@H]2[C@H]1O	none
CCOC(=O)C1=C(Cc2ccc(OC)cc2)C(=O)c2ccccc2C1=O	ALOX15B inhib 13µM
NC(=S)NNC(=O)Nc1ccc(Cl)c(Cl)c1	none (no result: ALOX15B inhib)
COc1cc(C2C=C(C34CC5CC(CC(C5)C3)C4)NC(=S)N2)cc(OC)c1OC (stereo not given)	12-hLO inh 11µM
CC1=C(C(=O)Nc2ccc([N+](=O)[O-])cc2)C(c2cccc(C(F)(F)F)c2)NC(=S)N1c1ccccc1 (stereo not given)	ALOX15B inhib inconclusive, 12-hLO inh 22.4µM
CCn1c(NC(=S)Nc2ccccc2)nc2ccccc21	ALOX15B inhib 25.1µM, 12-hLO inh inconclusive
Cc1cccc(C)c1NC(=O)CN1C(=O)S/C(=C\c2cccn2-c2cccc(C(=O)O)c2)C1=O	ALOX15B inhib inconclusive
COc1ccc(OC)c(N=c2ssnc2Cl)c1	ALOX15B inhib 25.1µM, 12-hLO inh 8.91µM
O=c1cc(-c2cc(O)c(O)c(O)c2)oc2cc(O)cc(O)c12	ALOX15B inhib 13µM

Compound activity as filed in PubChem.
